Measured values reported in paper PMC5540273 (PLoS ONE, 2017).

Columns and labels:
Details in all cases: concentration: 1 μM, replicates: in singlicate; n = 1
AAK1 = test system: AAK1
ABL1-nonphosphorylated = test system: ABL1-nonphosphorylated
ABL1-phosphorylated = test system: ABL1-phosphorylated
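Note: KINOMEscan kinase panel screen.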

| Compound | %Inh (AAK1) [%] | %Inh (ABL1-nonphosphorylated) [%] | %Inh (ABL1-phosphorylated) [%] |
| --- | --- | --- | --- |
| Fc1cccc(COc2ccc(Nc3ncnc4sc(-c5ccc[nH]5)cc34)cc2Cl)c1 [GW707818] | 0 | 0 | 0 |
| COC(=O)c1c(-c2ccccc2)c2cc(Cl)ccc2c(=O)n1Cc1ccc(S(C)(=O)=O)cc1 | 18 | 40 | 0 |
| CS(=O)(=O)CCNCc1ccc(-c2ccc3ncnc(Nc4ccc(OCc5ccccc5)c(Cl)c4)c3c2)o1.Cl [GW574783] | 13 | 0 | 0 |
| FC(F)(F)c1cc(Nc2nccc(-c3c(-c4ccc(Cl)cc4)nn4ncccc34)n2)ccc1Cl [GW829351] | 4 | 42 | 0 |
| FC(F)(F)c1ccc(-c2nn3ncccc3c2-c2ccnc(Nc3cccc(C(F)(F)F)c3)n2)cc1 [GW828205] | 1 | 47 | 30 |
| Cl.Cn1ccc(-c2cccc(Nc3ccnc4cc(-c5nccs5)ccc34)c2)n1 [GW525701] | 50 | 0 | 1 |
| Nc1nc(-c2ccc3c(N)n[nH]c3c2)cc(N2CCC[C@@H](C(=O)Nc3ccccc3)C2)n1.O=C(O)C(F)(F)F.O=C(O)C(F)(F)F [GSK2288359] | 38 | 0 | 0 |
| COc1ccc(Nc2nccc(N3CCC(NC(=O)Nc4ccc5c(c4)OCO5)C3)n2)cc1 (stereo not drawn) [GSK1379745] | 3 | 0 | 0 |
| O=C(c1ccc(-c2cc(-c3c[nH]nc3-c3ccccn3)ccn2)cc1)N1CCCC1 [GW792479] | 12 | 74 | 59 |
| O=C(CCO)NCCn1ccc2ncnc(Nc3ccc(Oc4cccc(C(F)(F)F)c4)c(Cl)c3)c21 | 0 | 24 | 12 |
| c1ccc(-c2ccc3c(-c4ccnc(Nc5ccc6c(c5)OCCO6)n4)cnn3n2)cc1 [GW818941] | 0 | 0 | 0 |
| COc1ccc(NC(=O)Nc2ccc(C)c(-c3ccc(C(=O)Nc4ccncc4)cc3)c2)cc1 [GSK1398475] | 2 | 0 | 2 |
| COc1cc2ncnc(Nc3ccc(OCc4ccccc4Br)c(Cl)c3)c2cc1OC.Cl [GI261590] | 15 | 0 | 0 |
